An excerpt weighted towards active compounds, which were near 3.6% of everything screened.
Mm-Cpn inhibitor: M. maripaludis TRiC chaperonin inhibition; purified Mm-Cpn ATPase, ADP Transcreener TR-FRET; Potency, µM (highest dose often 76.9 µM), for the others: at the top dose activity, negative = inhibition, hits mostly inhibitors; actives 0.031% (n = 330,000); AID 504842; further: on the % scale 0 is the no-effect control and ±100 the full control effect; nearly all actives have a fitted effect of over 80% in size
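Purified archaeal Mm-CPN (25nM final) preincubated 10 min at 37degC with compound, then 10uM ATP for 30 min at 37degC; ADP measured by HTRF Transcreener TR-FRET; buffer 30 mM TRIS pH 7.4, 100mM KCl, 5mM MgCl2, 1mM DTT.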
aSyn yeast inh: rescues yeast growth from alpha-synuclein toxicity. Yeast expressing alpha-synuclein, growth rescue, BacTiter-Glo, 24 h. Potency, µM (highest dose often 46.1 µM), without a hit: top-dose growth rescue (activation), usual class: activators. actives 0.14% (n = 370,000); further: % of control where 0% means no effect; nearly all actives have a fitted effect of over 65% in size
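Screening used galactose-induced yeast with toxic alpha-synuclein levels, exposed to compound for 24 hr at 30 deg C. Cell growth, read with BacTiter-Glo luminescence, gave the measured signal.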
ClpP mod: qHTS Assay for Activators of ClpP; actives 1.9% (n = 340,000); AID 651965, 2013; Potency, µM (top dose mostly 57.5 µM), for the others: top-dose activity change, negative = active; purified B. subtilis ClpP, FRET peptide cleavage, 20 min; ATP-dependent Clp protease proteolytic subunit (Bacillus subtilis (strain 168)), P80244; active means well fitted falling curve with a large enough effect; inconclusive means small, poorly fitted or top-dose-only effect; inactive means no such curve, though single readings can be large or run the other way; further: the source files actives as falling curves though it sought activators and does not explain the sign; nearly all actives have a fitted effect of over 65% in size
Target sequence (P80244 whole entry, looked up): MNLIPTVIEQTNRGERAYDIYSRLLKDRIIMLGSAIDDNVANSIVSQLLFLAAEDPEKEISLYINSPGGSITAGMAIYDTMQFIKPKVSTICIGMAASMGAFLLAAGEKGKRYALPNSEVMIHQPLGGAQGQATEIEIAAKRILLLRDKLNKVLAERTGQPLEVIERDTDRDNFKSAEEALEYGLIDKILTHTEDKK
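Buffer: 100 mM Tris/HCl pH8, 100 mM KCl, 0.05% low protease BSA, 2.5% glycerol, 0.01% Tween-20. ClpP 10 microg/mL final; 20 min RT; delta FRET normalized to ADEP and DMSO controls.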
Abeta yeast res: compounds reversing amyloid beta toxicity in yeast; yeast expressing A-beta42, growth rescue, OD600, 48 h; response scale: 0% DMSO, 100% iron-clioquinol control; Potency, µM (titrated, usually from 46.1 µM), usual class: activators; actives 0.063% (n = 410,000); further: nearly all actives have a fitted effect of over 55% in size
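Yeast A-beta toxicity model in growth medium with pinned compounds, 48 h at 30 C; growth read as absorbance at 600 nm. Normalized to FeCl3/clioquinol equimolar mix (positive) and DMSO (negative).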
TDP43 rescue: inhibitors of TDP-43 toxicity in yeast. TDP-43 expressing yeast growth rescue, BacTiter-Glo, 24 h. Potency, µM (top dose mostly 46.1 µM), inactives show at the top dose growth rescue (activation), usual class: activators. actives 1.8% (n = 410,000). AID 652104; further: % of control where 0% means no effect; nearly all actives have a fitted effect of over 50% in size
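Readout is BacTiter-Glo luminescence of cell growth, so inhibitors register as activators. TDP-43-expressing yeast at OD600=0.02 in galactose medium, after raffinose pregrowth to mid-log, were incubated with compound for 24 hr at 30 deg C.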
FUS yeast rescue: suppressors of FUS proteinopathy in yeast | S. cerevisiae FUS-expressing, growth rescue, OD600, 24 h | actives 0.24% (n = 390,000) | Potency, µM (titrated, usually from 76.6 µM), actives largely listed as activators;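 further: plate controls were DMSO vehicle for no effect and reference control for full effect; nearly all actives have a fitted effect of over 55% in size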
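Yeast FUS proteinopathy model; galactose-induced FUS (2%), starting OD 0.005. Cpds in dilution series, 24hr, 30C, 99% humidity. Abs 600 nm growth. Pos ctrl CP55940 (top 92uM final); neg ctrl DMSO.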
The depositor's hits bear a star. Unless noted, the call rests on the fitted dose curve; in most records, active means well fitted curve in the direction sought with a large enough effect; inconclusive means small, poorly fitted or top-dose-only effect, or another doubt; inactive means no such curve, though single readings can be large; an effect the other way counts as inactive or inconclusive. Potency means the concentration at half of the fitted maximal effect.

What do the screens show for `O=C1CSc2ccc(C(=O)N3CCCC(C(=O)N4CCN(c5ccc(F)cc5)CC4)C3)cc2N1` (centres undefined)?
FUS yeast rescue: inactive

Results for Cc1ccc(-c2ccnc3c(Br)c(C)nn23)cc1 ?
Mm-Cpn inhibitor: -5%; aSyn yeast inh: inconclusive; ClpP mod: 0%; Abeta yeast res: inactive; TDP43 rescue: 17%; FUS yeast rescue: inactive

How did Cc1cc(C)nc(-n2nc(C)cc2NC(=O)COC(=O)CCC(=O)c2cccs2)n1 do in these assays?
Mm-Cpn inhibitor: 0%; aSyn yeast inh: 4%; ClpP mod: 28µM*; Abeta yeast res: inactive; TDP43 rescue: 20%; FUS yeast rescue: inactive

How did CCc1nn(Cc2cccc(F)c2)c(=O)c2cc3cc(C)ccc3n12 do in these assays?
ClpP mod: -27%; Abeta yeast res: inactive; TDP43 rescue: 10%; FUS yeast rescue: inactive

Results for CC(=O)c1cnc2nc(SCc3ccc(C)cc3)nn2c1C ?
Mm-Cpn inhibitor: 2%; aSyn yeast inh: 0%; ClpP mod: -2%; Abeta yeast res: inactive; TDP43 rescue: 4%; FUS yeast rescue: inactive

What do the screens show for `CC(C)Oc1ccc(C(=O)N2CC(=O)Nc3ccc(F)cc3C2c2ccc(F)cc2)cc1` (centres undefined)?
ClpP mod: 1%; Abeta yeast res: inactive; TDP43 rescue: inconclusive; FUS yeast rescue: inactive

How did COc1ccccc1N1CCN(C(=O)c2ccc3[nH]c(C)c(C)c3c2)CC1 do in these assays?
Mm-Cpn inhibitor: 1%; aSyn yeast inh: 15%; ClpP mod: -3%; TDP43 rescue: 19%; FUS yeast rescue: inconclusive

Results for CC1=C(C(=O)N2CCOCC2)C(c2ccccc2F)NC(=O)N1 (centres undefined) ?
Mm-Cpn inhibitor: 1%; aSyn yeast inh: -2%; Abeta yeast res: inactive; TDP43 rescue: 8%; FUS yeast rescue: inactive

Results for COc1ccc(Cl)cc1NC(=O)Cn1cc(C(=O)c2ccc(C)cc2)c(=O)c2ccc(C)nc21 ?
ClpP mod: -1%; Abeta yeast res: inactive; TDP43 rescue: 0%; FUS yeast rescue: inactive

What do the screens show for `CCC(C)NC(=O)CSC1=Nc2ccccc2C2=NC(c3ccccc3)C(=O)N12` (centres undefined)?
Mm-Cpn inhibitor: 0%; aSyn yeast inh: 10%; ClpP mod: 16µM*; Abeta yeast res: inactive; TDP43 rescue: 9%; FUS yeast rescue: inactive

What do the screens show for `CSc1nnc(-c2sc(-c3ccccc3)nc2C)n1C`?
Mm-Cpn inhibitor: -4%; aSyn yeast inh: -4%; ClpP mod: 25µM*; Abeta yeast res: inactive; TDP43 rescue: -2%; FUS yeast rescue: inactive

What do the screens show for `Cc1ccc(S(=O)(=O)Nc2ccccc2C(=O)N2CCOCC2)cc1`?
Mm-Cpn inhibitor: -1%; aSyn yeast inh: 2%; ClpP mod: 0%; Abeta yeast res: inactive; TDP43 rescue: -6%; FUS yeast rescue: inactive

Results for COc1cccc(-c2cc3nc(-c4ccccc4)cc(N4CCC5(CC4)OCCO5)n3n2)c1 ?
Mm-Cpn inhibitor: -18%; aSyn yeast inh: -16%; ClpP mod: 16µM*; Abeta yeast res: inactive; TDP43 rescue: 16µM*; FUS yeast rescue: inactive

Results for O=C(Cn1c(=O)n(Cc2nc(-c3ccccc3)no2)c(=O)c2cc3c(cc21)OCO3)Nc1cccc(C(F)(F)F)c1 ?
ClpP mod: inconclusive; Abeta yeast res: inactive; TDP43 rescue: 15%; FUS yeast rescue: inactive

How did COc1ccc2c(C)c(C(=O)O)oc2c1 do in these assays?
Mm-Cpn inhibitor: -2%; aSyn yeast inh: -1%; ClpP mod: 25µM*; Abeta yeast res: inactive; TDP43 rescue: 28%; FUS yeast rescue: inactive

Results for CC(C)OC(=O)C(C(=O)C(F)(F)F)c1cc(NS(=O)(=O)c2ccc3ccccc3c2)c2ccccc2c1O (centres undefined) ?
Mm-Cpn inhibitor: -27%; aSyn yeast inh: -34%; ClpP mod: inconclusive; Abeta yeast res: inactive; TDP43 rescue: -64%; FUS yeast rescue: 10µM*
